Assay results published in the supplement of paper PMC6555819.

Legend:
Assay in all cases: PBM binding z-score (relative to random genomic background probes); higher = stronger binding; sequences stand for … in GC…GCGATTGACAGCGTAGAATGAAGG
[1] = tested on: FXR:RXRa (NR concentration 270 nM, RXRa partner concentration 90 nM)
Summary of the method: (§1)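 Regression normalization was applied to scanned fluorescence from custom Agilent 4×180K protein-binding microarrays. Before scanning, arrays were incubated 1 h with ligand-free nuclear receptor dimers, and binding was detected with antibodies against each partner (one per run). Binding z-scores use the random background probes as reference.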

[2] = tested on: LXRa:RXRa (NR concentration 270 nM, RXRa partner concentration 90 nM)
Summary of the method: as §1

[3] = tested on: LXRa homodimer (NR concentration 270 nM)
Summary of the method: as §1

[4] = tested on: LXRb:RXRa (NR concentration 270 nM, RXRa partner concentration 90 nM)
Summary of the method: as §1

[5] = tested on: LXRb homodimer (NR concentration 270 nM)
Summary of the method: as §1

[6] = tested on: PPARa:RXRa (NR concentration 270 nM, RXRa partner concentration 90 nM)
Summary of the method: as §1

[7] = tested on: PPARg:RXRa (NR concentration 180 nM, RXRa partner concentration 90 nM)
Summary of the method: as §1

[8] = tested on: PPARg:RXRa 270nM:90nM, anti-RXR (NR concentration 270 nM, RXRa partner concentration 90 nM)
Summary of the method: as §1

[9] = tested on: PPARg:RXRa 30nM:10nM, anti-RXR (NR concentration 30 nM, RXRa partner concentration 10 nM)
Summary of the method: as §1

[10] = tested on: PPARg:RXRa 90nM:30nM, anti-RXR (NR concentration 90 nM, RXRa partner concentration 30 nM)
Summary of the method: as §1

[11] = tested on: PPARg:RXRa DBDmut IVT, anti-RXR (DBD mutation: RXRa K156A/R161A, NR concentration 270 nM, RXRa partner concentration 90 nM)
Summary of the method: as §1

[12] = tested on: PPARg:RXRa IVT, anti-PPARg (NR concentration 270 nM, RXRa partner concentration 90 nM)
Summary of the method: as §1

[13] = tested on: PPARg DBDmut:RXRa IVT, anti-PPARg (DBD mutation: PPARg1 K132A/R137A, NR concentration 270 nM, RXRa partner concentration 90 nM)
Summary of the method: as §1

[14] = tested on: PPARg DBDmut IVT, anti-PPARg (DBD mutation: PPARg1 K132A/R137A, NR concentration 270 nM)
Summary of the method: as §1

[15] = tested on: PPARg homodimer (NR concentration 180 nM)
Summary of the method: as §1

[16] = tested on: PXR:RXRa (NR concentration 270 nM, RXRa partner concentration 90 nM)
Summary of the method: as §1

[17] = tested on: PXR homodimer (NR concentration 270 nM)
Summary of the method: as §1

[18] = tested on: RARa homodimer (NR concentration 270 nM)
Summary of the method: as §1

[19] = tested on: RARb:RXRa (NR concentration 270 nM, RXRa partner concentration 90 nM)
Summary of the method: as §1

[20] = tested on: RARa:RXR (NR concentration 270 nM, RXRa partner concentration 90 nM)
Summary of the method: as §1

Row | Sequence | PBM binding z-score [1] | PBM binding z-score [2] | PBM binding z-score [3] | PBM binding z-score [4] | PBM binding z-score [5] | PBM binding z-score [6] | PBM binding z-score [7] | PBM binding z-score [8] | PBM binding z-score [9] | PBM binding z-score [10] | PBM binding z-score [11] | PBM binding z-score [12] | PBM binding z-score [13] | PBM binding z-score [14] | PBM binding z-score [15] | PBM binding z-score [16] | PBM binding z-score [17] | PBM binding z-score [18] | PBM binding z-score [19] | PBM binding z-score [20]
1 | CAATCTAGGTCACGAAAGGTCAAAGTCGAATGAC | 7.83 | 8.36 | 8 | 7.57 | 3.05 | 6.84 | 10.7 | 8.68 | 7.62 | 9.02 | 8.53 | 9.13 | 5.67 | 4 | 6.67 | 7.2 | 3.37 | 4.3 | 5.76 | –
2 | TCTTGTAGATCAAAGGTTAAGACAGCCGAAGCCT | 1.72 | 2.27 | 0.473 | 2.31 | -0.101 | 4.74 | 8.11 | 8.23 | 7.63 | 8.39 | 2.1 | 3.94 | 1.03 | 0.9 | 1.28 | 2.12 | -0.0752 | 0.276 | 1.91 | –
3 | TAGCCTAGGTCATTCAGGGGCCAGAATAGAAAGC | 4.69 | 3.94 | 0.569 | 3.21 | 1.34 | 3.9 | 2.33 | 2.29 | 0.331 | 1.44 | 1.69 | 2.95 | -0.139 | 0.318 | 1.44 | 2.48 | 0.043 | -0.355 | 4 | –
4 | TAGCCTAGGTCATTCAGGGGTCAGTATAGAAAGC | 5.8 | 5.2 | 3.94 | 5.72 | 2.32 | 5.18 | 4.13 | 4.56 | 1.78 | 3.3 | 2.45 | 3.97 | 1.25 | 0.527 | 9.82 | 5.72 | 1.35 | 2.26 | 4.81 | –
5 | CTCGAAAGGTCGTGCTTAGGTGAGTATACCAAAC | 4.83 | 3.99 | 0.372 | 3.46 | 0.121 | 4.98 | 2.86 | 4.3 | 1.12 | 2.98 | 1 | 1.93 | 0.335 | 0.228 | 2.19 | – | 0.515 | 0.262 | 3.72 | 4.22
6 | CCAGAAAGGTGAAAGGTAACTCAGTCTGGTACGC | 2.31 | 2.14 | -0.21 | 2.12 | -0.446 | 5.13 | 6.55 | 6.26 | 4.77 | 6.27 | 4.19 | 4.68 | 0.791 | 0.428 | 1.51 | 2.26 | 0.172 | 0.674 | 3.3 | –
7 | GGAACGAGGGCAAAGGTGATAGCATCTGTCGACG | 2.08 | 1.64 | -0.402 | 1.23 | -0.651 | 4.97 | 9.32 | 8.6 | 7.51 | 9.41 | 5.67 | 5.29 | 0.379 | 0.895 | 1.42 | 1.9 | 0.114 | 0.0137 | 2.72 | –
8 | CGTCCAAGGTAAGAGAGGTCAGTGAATGCCGAGT | 1.6 | 2.42 | 1.66 | 1.72 | -0.936 | 2.53 | 0.401 | 1.2 | -0.312 | 0.249 | 0.589 | 0.75 | -1.12 | -1.45 | 1.77 | – | 1.61 | 0.562 | – | 3.12
9 | CGTCCAAGGTCAAAGGTCAGTAAAGAGATGACGG | 8.12 | 6.87 | 3.18 | 6.62 | 2 | 7.32 | 10.8 | 9.28 | 7.89 | 9.37 | 4.06 | 5.78 | 0.533 | 0.691 | 4.4 | 7.16 | 1.34 | 4.03 | 5.99 | –
10 | ATCGAAAGGTCGTCGAGGTGAGTATACACCGTTT | 4.79 | 4.28 | 0.169 | 3.19 | 0.543 | 4.87 | 3.07 | 3.97 | 1.22 | 2.66 | 0.528 | 2.3 | 0.899 | 0.213 | 1.6 | – | 1.15 | 0.174 | 3.89 | 3.81
11 | CCTTACGGGTCAAGGTTATATCACGGGTGGTACG | 5.41 | 3.89 | 0.787 | 3.34 | 0.134 | 4.99 | 4.26 | 4.7 | 1.6 | 3.52 | 1.74 | 3.78 | 0.607 | 0.522 | 2.64 | 3.63 | 0.951 | 0.89 | 4.15 | –
12 | ATCTCTAGGTAAAGGTCAGTGAAAGATCGATAGA | 3.48 | 3.55 | 1.74 | 3.42 | 1.54 | 4.32 | 6.77 | 6.29 | 4.39 | 6.41 | 3.45 | 4.2 | 1.29 | 1.49 | 3.73 | 3.35 | 1.1 | 2.88 | 4.53 | –
13 | CCTAGCAGGCCAGGGTCACCCAAGCATTTCGCTT | 2.7 | 1.95 | -0.482 | 2.3 | -1.1 | 3.82 | 1.34 | 2.02 | -0.0989 | 1.43 | -0.0206 | 1.79 | -0.767 | -1.42 | 1.59 | 3.36 | -0.361 | -0.318 | 3.12 | –
14 | CCTAGTTGGTCAGGAGGTCACATACCGGATATGA | 3.32 | 3.13 | 1.66 | 3.16 | 0.594 | 3.7 | 3.11 | 3.14 | 1.32 | 2.95 | 1.64 | 3.39 | 0.476 | 0.388 | 2.7 | – | 1.16 | 2.01 | 3.37 | 3.9
15 | CCTTACAGGTCAAGGTTATAGCACGGGTGGTACG | 6.13 | 4.73 | 2.02 | 3.5 | 1.18 | 5.2 | 4.94 | 4.89 | 1.9 | 3.82 | 3.89 | 4.19 | 0.977 | 0.925 | 3.36 | – | 0.575 | 1.94 | 4.65 | 4.39
16 | CGCCCAAGGTCAGCAGGTCAGTGAAAGCGACGTG | 5.7 | 4.2 | 0.381 | 2.99 | -0.0743 | 4.81 | 3.8 | 4.59 | 1.02 | 2.98 | 2.94 | 3.56 | 0.803 | -0.776 | 3.74 | – | 0.324 | 1.97 | 5.18 | 5.15
